{"source": "PubChem BioAssay (NCI)", "note": "The panel holds about 83,000 compounds, 20% with a hit somewhere; the sample as a whole holds those more often.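 A percent growth of 40 corresponds to 60% growth inhibition; 0 means no net growth; -100 means all cells died. Active threshold: below 10.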 The source made the active and inactive calls.", "data": [{"tested_on": "HL-60(TB) leukemia", "experiment": "NCI-60 one-dose screen, 48 h (100 = growth as untreated, 0 = no growth, -100 = all killed)", "settings": "10 µM unless noted", "values": [{"smiles": "N=C(N)c1ccc(-c2ccc(-c3cccs3)o2)cc1", "growth": "-28.5% (active)"}, {"smiles": "CC(=O)O[C@H]1CC[C@@]2(C)C(=CC[C@@H]3[C@@H]2CC[C@]2(C)C(=O)N(O)C(=O)C[C@@H]32)C1", "growth": "105% (inactive)"}, {"smiles": "O=C(/C=C/c1sc(Cl)nc1Cl)c1ccc(F)cc1", "growth": "61.2% (inactive)"}, {"smiles": "Cc1ccc(NC(=O)Cn2nncc2CN2C(=O)CSC2=O)cc1C", "growth": "95% (inactive)"}, {"smiles": "COc1cccc(-c2nc3cc(NC(=O)c4ccc(Cl)c(C#N)c4)ccc3o2)c1", "growth": "100% (inactive)"}, {"smiles": "O=C(COc1cccc(/C=C2\\CSc3ccc(Cl)cc3C2=O)c1)c1ccc(Cl)cc1", "growth": "79.2% (inactive)"}, {"smiles": "O=C1/C(=C/C(Cl)=C/c2ccccc2)SC(=S)N1CCc1ccc(O)cc1", "growth": "-7.15% (active)"}, {"smiles": "Nc1[nH]nc2nc(-c3ccccc3)n3c4ccccc4nc3c12", "growth": "97.5% (inactive)"}, {"smiles": "COC(=O)c1cc([N+](=O)[O-])cc([N+](=O)[O-])c1Cl", "growth": "55.4% (inactive)"}, {"smiles": "CCOC(=O)c1cc(-c2ccc(OC)cc2)[nH]c1NNC(=O)CCOC", "growth": "90.8% (inactive)"}, {"smiles": "COc1ccc(C2CC(c3ccc(Cl)cc3)=NN2/C=C2\\SC(=S)N(NC(=O)Cc3ccccc3Nc3c(Cl)cccc3Cl)C2=O)cc1", "note": "(stereo not given)", "growth": "64.7% (inactive)"}, {"smiles": "Nc1ccc2c(c1)Cc1cc(N)c(N)cc1-2", "growth": "78.1% (inactive)"}, {"smiles": "Nc1ccc(C(=O)CSc2nc3ccccc3[nH]2)cc1", "growth": "95.3% (inactive)"}, {"smiles": "Cc1nn(-c2ccc(Cl)cc2)c(=O)n1CCOc1ccccc1Cl", "growth": "106% (inactive)"}, {"smiles": "Nc1nccc2c1ccn2-c1cccc(NC(=O)c2ccc(N3CCOCC3)c(C(F)(F)F)c2)c1", "growth": "-3.75% (active)"}, {"smiles": "N#Cc1c(N)nc2c(c(-c3ccc(Cl)cc3)nn2-c2ccccc2)c1C#N", "growth": "98.9% [100 µM] (inactive)"}, {"smiles": "Cc1ccc(S(=O)(=O)Nc2cccc3[nH]c(C(F)(F)F)nc23)cc1", "growth": "0.648% (active)"}, {"smiles": "COc1ccc(Cc2cnc(NC(=O)c3ccc4c(c3)OCCO4)s2)cc1", "growth": "-42.1% (active)"}, {"smiles": "O=S(=O)(NCCCNc1nccc(-c2c(-c3ccc(O)cc3)nc3sccn23)n1)c1ccc(F)cc1", "growth": "-32.3% (active)"}, {"smiles": "Cc1ccc(-c2nc(/C=N/Nc3cc(C)nc4ccc(Cl)cc34)c(C)o2)cc1", "growth": "-19.6% (active)"}, {"smiles": "O=C1Cc2cc(CCN3CCN(c4nsc5ccccc45)CC3)c(Cl)cc2N1", "growth": "108% (inactive)"}, {"smiles": "COc1cc(C(=O)N(C(C)C)C2CCCCC2)cc(OC)c1OC", "growth": "96.7% (inactive)"}, {"smiles": "C=C1C(=O)O[C@H]2[C@H]1CC/C(CNC(=O)c1cc3cc(OC)ccc3[nH]1)=C\\CC[C@@]1(C)O[C@@H]21", "growth": "-21.3% (active)"}, {"smiles": "CCCCCN1C(=O)/C(=c2\\sc3n(c2=O)C2C(NN=3)N(CC)C(=O)N2CC)c2ccccc21", "note": "(stereo not given)", "growth": "-56.6% (active)"}, {"smiles": "O=C(/C=C/C(=O)c1ccccc1)c1ccccc1", "growth": "57.3% (inactive)"}, {"smiles": "O=C(NNc1nc2cc(F)ccc2n2c(CN3CCOCC3)ccc12)c1ccccc1", "growth": "-1.51% (active)"}, {"smiles": "COc1cc(C2CC(C3C(=O)N(C)C(=O)N(C)C3=O)=NN2C=O)cc(OC)c1OC", "note": "(stereo not given)", "growth": "104% (inactive)"}, {"smiles": "COc1ccc(CCl)c(C)c1OC", "growth": "99% (inactive)"}, {"smiles": "Cc1ccc(C2=NN(c3ccc(S(=O)(=O)NC(=O)NCc4ccccc4)cc3)C(c3ccc(N(C)C)cc3)C2)c(C)c1", "note": "(stereo not given)", "growth": "-1.6% (active)"}, {"smiles": "COc1ccc2cc(Cn3cc[n+](Cc4ccc5ccccc5c4)c3)ccc2c1", "growth": "-46.6% (active)"}, {"smiles": "Nc1ccc(Oc2c(F)c(F)c(Oc3ccc(N)cc3)c(F)c2F)cc1", "growth": "76.9% (inactive)"}, {"smiles": "c1ccc(-c2nnc(-c3ccccn3)s2)nc1", "growth": "95.8% (inactive)"}, {"smiles": "CCOC(=O)C#Cc1c(C(=O)OCC)nnn1[C@@H]1O[C@H](COC)[C@@H](OC)[C@H]1OC", "growth": "47.5% (inactive)"}, {"smiles": "O=C1NC(=O)c2ncccc21", "growth": "115% (inactive)"}, {"smiles": "COc1ccc2nc(NNC(=O)c3cnccn3)c3cccn3c2c1", "growth": "-27.1% (active)"}, {"smiles": "CCO/C=N/C1=C(C#N)C(c2ccc(OC)cc2)c2c(c3ccccc3n(C)c2=O)O1", "note": "(stereo not given)", "growth": "102% (inactive)"}, {"smiles": "Oc1ccccc1-c1nc2ccccn2c1NCCN1CCOCC1", "growth": "102% (inactive)"}, {"smiles": "COc1ccc(Nc2ncccc2NC(=O)c2cn(Cc3cccc(Oc4ccccc4)c3)nn2)cc1OC", "growth": "55.8% (inactive)"}, {"smiles": "COc1ccc(/C=C/c2c(C(=O)/C=C/c3ccc(C(F)(F)F)cc3)c(C)nc3ccccc23)cc1", "growth": "-21.7% (active)"}, {"smiles": "O=C1Nc2ccc(Br)cc2C1=O", "growth": "99.6% (inactive)"}]}]}
